The whole screen tested about 5,500 compounds, of which about 2,000 (36%) were called active. Not shown: some 18% with an inconclusive outcome. Cut-off read from the data, not from the text of the source: active = normalized growth mostly below about 0.91 (no sharp cut-off); inconclusive = no clear call, values can overlap the other calls; inactive = mostly above about 0.92. This is one part of the list.
Test: chemical genetic growth profiling, strain panel (AID 1159580);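 note: tested at 20 µM; growth read once vehicle control cultures reached saturation at 30 °C; 1 = growth at the plate median or of vehicle wells; lower values mean less growth of the strain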
Settings: growth OD

Measured: normalized growth

NC1=NCCN1CC(=O)O
inactive: S. cerevisiae deletion strains, locus YJR043C, strain POL32, stronger effect = lower value 0.98 | S. cerevisiae deletion strains, locus YJR066W, strain TOR1, stronger effect = lower value 0.989 | S. cerevisiae deletion strains, locus YKL009W, strain mrt4, stronger effect = lower value 0.968 | S. cerevisiae deletion strains, locus YKL068W, stronger effect = lower value 0.986 | S. cerevisiae deletion strains, locus YKL085W, strain MDH1 (second series), stronger effect = lower value 0.983 | S. cerevisiae deletion strains, locus YKL085W, strain MDH1, stronger effect = lower value 0.983 | S. cerevisiae deletion strains, locus YKL160W, strain elf1, stronger effect = lower value 1.04 | S. cerevisiae deletion strains, locus YKL190W, strain CNB1, stronger effect = lower value 0.978 | S. cerevisiae deletion strains, locus YKR001C, strain vps1, stronger effect = lower value 0.989 | S. cerevisiae deletion strains, locus YKR026C, strain gcn3, stronger effect = lower value 1.03 | S. cerevisiae deletion strains, locus YKR091W, strain srl3, stronger effect = lower value 1.01 | S. cerevisiae deletion strains, locus YLL001W, strain dnm1, stronger effect = lower value 0.984 | S. cerevisiae deletion strains, locus YLL026W, stronger effect = lower value 1.01 | S. cerevisiae deletion strains, locus YLL041C, strain sdh2, stronger effect = lower value 1.01 | S. cerevisiae deletion strains, locus YLR027C, strain aat2, stronger effect = lower value 1.02 | S. cerevisiae deletion strains, locus YLR039C, strain RIC1, stronger effect = lower value 0.964 | S. cerevisiae deletion strains, locus YLR058C, strain SHM2, stronger effect = lower value 0.975 | S. cerevisiae deletion strains, locus YLR102C, strain apc9, stronger effect = lower value 0.986 | S. cerevisiae deletion strains, locus YLR113W, strain HOG1, stronger effect = lower value 0.983 | S. cerevisiae deletion strains, locus YLR221C, strain rsa3, stronger effect = lower value 0.987 | S. cerevisiae deletion strains, locus YLR258W, strain gsy2, stronger effect = lower value 0.996 | S. cerevisiae deletion strains, locus YLR262C, strain YPT6 (second series), stronger effect = lower value 1.02 | S. cerevisiae deletion strains, locus YLR262C, strain YPT6, stronger effect = lower value 0.958 | S. cerevisiae deletion strains, locus YLR268W, strain sec22, stronger effect = lower value 0.99 | S. cerevisiae deletion strains, locus YLR320W, strain mms22, stronger effect = lower value 0.957 | S. cerevisiae deletion strains, locus YLR330W, strain CHS5, stronger effect = lower value 1 | S. cerevisiae deletion strains, locus YLR342W, strain FKS1 (second series), stronger effect = lower value 1.01 | S. cerevisiae deletion strains, locus YLR342W, strain FKS1, stronger effect = lower value 1.02 | S. cerevisiae deletion strains, locus YLR357W, strain rsc2, stronger effect = lower value 1.03 | S. cerevisiae deletion strains, locus YLR370C, strain arc18, stronger effect = lower value 1.01 | S. cerevisiae deletion strains, locus YLR371W, strain rom2, stronger effect = lower value 0.996 | S. cerevisiae deletion strains, locus YLR384C, strain iki3, stronger effect = lower value 1.01 | S. cerevisiae deletion strains, locus YLR418C, strain cdc73, stronger effect = lower value 0.995 | S. cerevisiae deletion strains, locus YML016C, strain PPZ1, stronger effect = lower value 0.986 | S. cerevisiae deletion strains, locus YML032C, strain rad52, stronger effect = lower value 0.994 | S. cerevisiae deletion strains, locus YML120C, strain ndi1, stronger effect = lower value 0.998 | S. cerevisiae deletion strains, locus YML124C, strain tub3, stronger effect = lower value 0.995 | S. cerevisiae deletion strains, locus YMR058W, strain fet3, stronger effect = lower value 1.02 | S. cerevisiae deletion strains, locus YMR078C, strain ctf18, stronger effect = lower value 0.994 | S. cerevisiae deletion strains, locus YMR125W, strain sto1, stronger effect = lower value 1.02 | S. cerevisiae deletion strains, locus YMR129W, stronger effect = lower value 1 | S. cerevisiae deletion strains, locus YMR205C, strain PFK2, stronger effect = lower value 1.02 | S. cerevisiae deletion strains, locus YMR223W, strain ubp8, stronger effect = lower value 0.992 | S. cerevisiae deletion strains, locus YMR231W, strain pep5, stronger effect = lower value 1.02 | S. cerevisiae deletion strains, locus YMR307W, strain GAS1, stronger effect = lower value 1.05 | S. cerevisiae deletion strains, locus YNL067W, strain RPL9B, stronger effect = lower value 0.966 | S. cerevisiae deletion strains, locus YNL071W, strain lat1, stronger effect = lower value 0.983 | S. cerevisiae deletion strains, locus YNL153C, strain GIM3, stronger effect = lower value 0.989 | S. cerevisiae deletion strains, locus YNL183C, strain NPR1, stronger effect = lower value 0.919 | S. cerevisiae deletion strains, locus YNL209W, strain ssb2, stronger effect = lower value 1.03 | S. cerevisiae deletion strains, locus YNL233W, strain BNI4, stronger effect = lower value 0.974 | S. cerevisiae deletion strains, locus YNL248C, strain rpa49, stronger effect = lower value 1.03 | S. cerevisiae deletion strains, locus YNL250W, strain rad50, stronger effect = lower value 0.973 | S. cerevisiae deletion strains, locus YNL271C, strain bni1, stronger effect = lower value 0.998 | S. cerevisiae deletion strains, locus YNL298W, strain CLA4, stronger effect = lower value 0.996 | S. cerevisiae deletion strains, locus YNL307C, strain MCK1, stronger effect = lower value 0.993 | S. cerevisiae deletion strains, locus YNL322C, strain KRE1 (second series), stronger effect = lower value 1.02 | S. cerevisiae deletion strains, locus YNR049C, strain mso1, stronger effect = lower value 1.01 | S. cerevisiae deletion strains, locus YNR052C, strain pop2, stronger effect = lower value 0.998 | S. cerevisiae deletion strains, locus YOL006C, strain TOP1, stronger effect = lower value 0.944 | S. cerevisiae deletion strains, locus YOL012C, strain htz1 0.788 | S. cerevisiae deletion strains, locus YOL147C, strain pex11, stronger effect = lower value 0.995 | S. cerevisiae deletion strains, locus YOR001W, strain rrp6, stronger effect = lower value 0.966 | S. cerevisiae deletion strains, locus YOR061W, strain CKA2, stronger effect = lower value 0.958 | S. cerevisiae deletion strains, locus YOR069W, strain VPS5, stronger effect = lower value 0.995 | S. cerevisiae deletion strains, locus YOR070C, strain gyp1, stronger effect = lower value 1.02 | S. cerevisiae deletion strains, locus YOR080W, strain dia2, stronger effect = lower value 1.03 | S. cerevisiae deletion strains, locus YOR083W, strain WHI5, stronger effect = lower value 0.959 | S. cerevisiae deletion strains, locus YOR106W, strain vam3, stronger effect = lower value 1.03 | S. cerevisiae deletion strains, locus YOR136W, strain idh2, stronger effect = lower value 0.986 | S. cerevisiae deletion strains, locus YOR144C, strain elg1, stronger effect = lower value 0.992 | S. cerevisiae deletion strains, locus YOR184W, strain ser1, stronger effect = lower value 1.01 | S. cerevisiae deletion strains, locus YOR231W, strain MKK1, stronger effect = lower value 0.966 | S. cerevisiae deletion strains, locus YOR265W, strain rbl2, stronger effect = lower value 0.994 | S. cerevisiae deletion strains, locus YOR270C, strain vph1, stronger effect = lower value 0.924 | S. cerevisiae deletion strains, locus YOR290C, strain snf2, stronger effect = lower value 1.01 | S. cerevisiae deletion strains, locus YOR316C, strain cot1, stronger effect = lower value 0.989 | S. cerevisiae deletion strains, locus YPL051W, strain arl3, stronger effect = lower value 0.997 | S. cerevisiae deletion strains, locus YPL055C, strain LGE1, stronger effect = lower value 0.918 | S. cerevisiae deletion strains, locus YPL078C, strain atp4, stronger effect = lower value 1.03 | S. cerevisiae deletion strains, locus YPL106C, strain sse1, stronger effect = lower value 1.01 | S. cerevisiae deletion strains, locus YPL240C, strain hsp82, stronger effect = lower value 1.01 | S. cerevisiae deletion strains, locus YPL256C, strain CLN2, stronger effect = lower value 0.953 | S. cerevisiae deletion strains, locus YPR119W, strain clb2, stronger effect = lower value 0.983 | S. cerevisiae deletion strains, locus YPR141C, strain kar3, stronger effect = lower value 0.988 | S. cerevisiae deletion strains, locus YPR163C, strain tif3, stronger effect = lower value 0.986 | S. cerevisiae deletion strains, locus YPR167C, strain met16, stronger effect = lower value 0.993 | S. cerevisiae deletion strains, strain wtn01, stronger effect = lower value 0.995 | S. cerevisiae strains, strain wild type, stronger effect = lower value 0.982
